Lassa entry inh: qHTS for Inhibitors of binding or entry into cells for Lassa Virus | Lassa virus pseudotype entry inhibition, cell reporter | Potency, µM (highest dose often 37.9 µM), for the others: top-dose activity change, negative = inhibition, actives largely listed as inhibitors | 300,000 compounds, 1.2% hits; calls by dose curve; tested in HEK293 cells; note: potency is the fitted concentration of half-maximal effect; nearly all actives have a fitted effect of over 50% in size
FMDV antiviral: High Throughput Screening for Foot and Mouth Disease Virus Antivirals | FMDV antiviral cell-based qHTS | Potency, µM (doses to about 57.9 µM), inactives show at the top dose activity change, negative = inhibition, actives largely listed as inhibitors | 410,000 compounds, 1.2% hits | AID 1159524, 2015; calls by dose curve; tested in HEK293T cells; note: read-out not given here; potency is the fitted concentration of half-maximal effect; nearly all actives have a fitted effect of over 45% in size
Vaccinia mCherry: qHTS for Stage-Specific Inhibitors of Vaccinia Orthopoxvirus: mCherry Reporter Primary qHTS; Vaccinia virus mCherry reporter infection, fluorescence; Potency, µM (doses to about 36.5 µM), without a hit: at the highest dose activity change, negative = inhibition, usual class: inhibitors; 310,000 compounds, 0.63% hits; AID 720579, 2013; calls by dose curve; tested in A549 cells; note: potency is the fitted concentration of half-maximal effect; nearly all actives have a fitted effect of over 35% in size
MARV entry inh: qHTS for inhibitors of binding or entry into cells for Marburg Virus. Marburg virus pseudotyped entry inhibition, cell reporter. 300,000 compounds, 1.8% hits. Potency, µM (highest dose often 37.8 µM), for inactives: top-dose activity change, negative = inhibition, usual class: inhibitors; calls by dose curve; tested in HEK293 cells; note: potency is the fitted concentration of half-maximal effect
Vaccinia Venus: qHTS for Stage-Specific Inhibitors of Vaccinia Orthopoxvirus: Venus Reporter Primary qHTS. Vaccinia virus Venus reporter expression, fluorescence. Potency, µM (top dose mostly 36.5 µM), without a hit: at the top dose activity change, negative = inhibition, actives largely listed as inhibitors. 330,000 compounds, 0.46% hits. AID 720580, 2013; calls by dose curve; tested in A549 cells; note: potency is the fitted concentration of half-maximal effect; nearly all actives have a fitted effect of over 30% in size
HCMV antiviral: qHTS Assay for inhibitors of the human cytomegalovirus (HCMV); 410,000 compounds, 4.5% hits; HFF cells, HCMV-luciferase reporter, 72 h; stronger effect = lower value; activity change, negative = inhibition, % at 57.5 µM; AID 1259415, 2018; in the data active = activity change below about -60%; inconclusive = no clear call, values can overlap the other calls; inactive = above about -39%
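Inhibition of viral replication was scored as loss of reporter luminescence in HFFs infected with HCMV-luciferase (MOI 1 PFU/cell) for 72 h; compounds tested at 2 doses, normalized to buffer and Salinomycin controls.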
Numbers without * were called inactive; i = inactive; ? = inconclusive; / = no result given; + = active, no number; [ ] = dose if it differs, or a comment. In the library only some 6.5% were active in any assay of this set; here they are far more common. % is set by controls: 0 for no effect and ±100 for the full control effect.

SMILES	Lassa entry inh	FMDV antiviral	Vaccinia mCherry	MARV entry inh	Vaccinia Venus	HCMV antiviral
Cc1ccc(S(=O)(=O)C(CNC(=O)C(=O)NCc2ccc(Cl)cc2)c2cccs2)cc1 (centres undefined)	-14.7%[46.1 µM]	-8.4%	-19.4%	/	-14.8%	-21.6
CCCCOC(=O)CSc1nc(N)c(C#N)c(-c2ccc(OCC)cc2)c1C#N	21.4%	-3.1%	-10.2%	2.2%	-4.2%	-6.1
CCOc1cccc2sc(NC(=O)CCS(=O)(=O)c3ccccc3)nc12	?	-9.0%	?	10µM*	-27.8%	/
O=C(COc1ccc(Cl)cc1)Nc1ccc(C(=O)OCc2cc(=O)n3ccsc3n2)cc1	-0.9%[46.1 µM]	?	-21.2%	/	-16.9%	11.1
COc1ccc2c(c1)[nH]c(=O)c1sc3ccccc3c12	-12.5%	8.6%	/	-16.0%	-15.0%	/
COc1cc(Cl)c(CC(=O)NO)cc1OC	/	/	i	/	-14.6%	/
COC(=O)/C=C1\N/C(=N\c2nc(C)cc(C)n2)N(c2ccc(Cl)cc2)C1=O	-2.5%	-48.1%	?	5.9%[14.2 µM]	-14.1%	-27.2
CC1Cc2ccccc2N1S(=O)(=O)c1cccc(C(=O)NCc2ccccn2)c1 (centres undefined)	/	-14.6%	/	/	/	0.0
Cc1ccc(C)c(S(=O)(=O)c2nnn3c2nc(NC(C)C)c2sccc23)c1	-23.0%[46.1 µM]	?	-20.7%	/	?	-69.9*
CCCCC(CC)COP(=O)(OCC(CC)CCCC)OCC(CC)CCCC (centres undefined)	/	-13.7%	2.51µM*	/	?	14.9
COc1cccc(N/C(SCc2cccc([N+](=O)[O-])c2)=C(/C#N)C(N)=O)c1	?	35.5µM*	3.9%	?	-6.9%	-2.3
COc1ccc(CCn2c(C)cc(C(=O)CSc3nc(N)cc(=O)[nH]3)c2C)cc1	?	17.8µM*	-12.1%	?	?	-95.3*
CCc1ccc(NC(=O)CSC2=C(C#N)C(c3ccc4c(c3)OCO4)CC(=O)N2)cc1 (centres undefined)	0.0%	/	-2.7%	-2.5%	-16.5%	-77.0*
Cc1ccc(C(=O)N2N=C(c3ccc(Br)cc3)CC2c2ccccc2O)cc1 (centres undefined)	12.6µM*	23.2%	-25.6%	-29.5%	?	-62.1*
Cc1c(C(=O)N2CCCCC2c2cccnc2)sc2ncnc(NCc3cccs3)c12 (centres undefined)	/	7.8%	-6.0%	/	-27.9%	/
CCOc1ccc(N(CC(=O)Nc2ccc(F)c(F)c2)S(=O)(=O)c2c(C)noc2C)cc1	5.7%	-19.6%	19.1%	-6.3%	-10.4%	-62.8*
O=C(CN1C(=O)/C(=C/c2ccccc2)SC1=S)N1CCN(CCc2ccccn2)CC1	?	-28.2%	-11.6%	?	-14.8%	-90.2*
Cc1onc(-c2c(Cl)cccc2Cl)c1C(=O)c1c[nH]c(C(=O)NCC2CCCO2)c1 (centres undefined)	8.91µM*	?	-10.8%	?	-9.6%	-6.5
Cc1cccc(CNc2nc(-c3ccccc3CN(C)C)nc3ccccc23)c1	/	-26.9%	?	/	-28.8%	/
N#Cc1cccc(NC(=O)COc2ccc(-n3ccnc3)cc2)c1	4.3%	28.2µM*	/	-16.0%	/	-26.4
C[N+](C)(C)CCN(Cc1ccc(Cl)cc1)c1ccccn1	-1.3%	1.6%	-23.2%	?	-22.7%	-62.6*
CCCCN(C)CCNC(=O)c1cn(C)c(=O)c2c1c1ccccc1n2C	-9.5%[46.1 µM]	-10.2%	i	11.2µM*	-4.3%	14.9
Cc1cc(C(=O)CN2C(=O)c3ccccc3S2(=O)=O)c(C)n1C(C)C	2µM*	?	-9.7%	0.501µM*	-13.0%	+
Cc1ccc2c(Cl)cc(Cl)c(OCC(=O)Nc3cc(S(=O)(=O)N(C)C)ccc3C)c2n1	?	?	-19.2%	3.98µM*	-27.8%	-28.1
CCOC(=O)COc1coc(CN2CCN(c3ccccc3)CC2)cc1=O	20.7%[46.1 µM]	-3.0%	-7.8%	-0.3%[46.1 µM]	-6.4%	-61.0*
SMILES	Lassa entry inh	FMDV antiviral	Vaccinia mCherry	MARV entry inh	Vaccinia Venus	HCMV antiviral
O=S(=O)(Nc1nccs1)c1cnc(Cl)c(Br)c1	-2.3%	49.7%	-17.3%	-1.8%	-8.4%	-100.6*
CCN(CC)S(=O)(=O)c1ccc(NC(=O)c2ccc(N(C)S(C)(=O)=O)cc2)cc1	?	3.98µM*	/	-52.8%	?	-66.5*
CCOC(=O)c1c(Nc2ccc(F)cc2)nnc(-c2ccccc2)c1-c1ccccc1	?	?	4.8%	?	-0.6%	-12.3
O=C(Nc1ccc(-c2nc3ccccc3[nH]2)cc1)c1ccco1	?	/	3.4%	-22.4%	-6.6%	/
CC(=O)N(Cc1ccc(F)cc1)C1=C(NCc2ccccc2)C(=O)c2ccccc2C1=O	6.31µM*	35.5µM*	2.51µM*	?	3.55µM*	/
Cc1cccc(C)c1OC(=O)Cc1ccccc1	-3.4%	-9.5%	i	4.4%[46.1 µM]	8.2%	-39.1
Cc1cccc(CCn2c(=O)c3ccccc3n(CC(=O)Nc3ccccc3F)c2=O)c1	?	4.8%	-20.4%	5.5%[46.1 µM]	-15.7%	-30.7
CCOC(=O)c1ccc(CN(Cc2ccc(OC)cc2)S(=O)(=O)c2cccc(C(F)(F)F)c2)cc1	-18.5%[46.1 µM]	-5.3%	-15.3%	/	-12.5%	-1.1
Nc1ccc(C(=O)Nc2ccccc2C(=O)O)cc1	8.1%	43.1%	/	20.8%	/	21.2
COc1ccccc1NS(=O)(=O)c1cccc(NC(=O)NC2CCCCC2)c1	?	-16.0%	-13.4%	?	?	-75.8*
Cc1ccc(-c2cc(-c3ccc(C)cc3)[n+](C)o2)cc1	11.6µM*	?	-10.5%	3.55µM*	-26.3%	-102.8*
O=c1[nH][nH]c2c([N+](=O)[O-])ccc(F)c12	/	/	/	/	/	-61.5*
CC(=O)c1cccc(-c2ccnc3c2CC(C(=O)Nc2cccnc2)O3)c1 (centres undefined)	/	-19.0%	-2.0%	/	-17.4%	-15.0
CN(c1cccc(NC(=O)c2ccc(C(C)(C)C)cc2)c1)S(C)(=O)=O	?	?	i	?	-20.1%	-81.8*
CCOc1ncccc1C(=O)NCCc1c[nH]c2ccccc12	14.1%	3.3%	-10.7%	15.2%[46.1 µM]	-14.2%	-66.5*
CN(C)CCCCOc1ccccc1F	10.5%	3.7%	i	6.9%[46.1 µM]	-8.7%	-26.7
C[C@@H]1CCCCO[C@@H](CN(C)C(=O)NC2CCCCC2)[C@@H](C)CN([C@H](C)CO)C(=O)c2cc(N(C)C)ccc2O1	/	/	/	/	/	-20.5
c1ccc2c(c1)OCC(c1csc3ncnc(N4CCCCC4)c13)O2 (centres undefined)	-18.1%	31.6µM*	-8.6%	?	3.1%	-87.7*
CCN(CC)c1ccc(/C=N/Nc2nc3ccccc3[nH]2)cc1	8.2µM*	-44.0%	/	8.2µM*	/	/
CS(=O)(=O)Nc1cccc(-c2ccc3ncnc(N4CCNCC4)c3c2)c1	/	0.0%	/	/	/	/
Nc1nn2c(-c3ccccc3)cc(=O)[nH]c2c1N=Nc1ccc(Br)cc1	/	-3.1%	15.8µM*	/	?	9.2

Compound activity as filed in PubChem.
